Laboratory results reported in PubChem BioAssay AID1159554 (Broad Institute, 2015).
The campaign covered roughly 94,000 compounds. About 2,100 (2.2%) were called active. The full list was thinned out, with actives kept by preference. Values without a mark were called inactive. Cut-off read from the data, not from the text of the source: active = activity change below about -80%; inconclusive = no clear call, values can overlap the other calls; inactive = above that.

Assay: P. falciparum Dd2 growth inhibitors, primary screen, SYBR Green fluorescence, single dose replicates (AID 1159554)
Conditions: 72 h, at 10 µM, hits give low values

| SMILES | activity change |
| --- | --- |
| CNC(=O)C[C@@H]1CC[C@@H]2[C@@H](COc3ccc(NC(=O)c4ccc5c(c4)OCO5)cc3C(=O)N2C)O1 | -13.2% |
| C/C=C/c1ccccc1[C@@H]1[C@@H](C#N)N(c2nc(CC)cs2)[C@@H]1CO | -18.3% |
| COc1ccc2c3c([nH]c2c1)[C@H](CO)N(C(=O)Nc1ccc(F)cc1)CC31CCN(C(=O)Nc2c(C)noc2C)CC1 | -35.3% |
| COC(=O)N(C)C[C@H]1OCc2ccccc2-c2ccccc2C(=O)N([C@@H](C)CO)C[C@H]1C | 23.3% |
| CCCNC(=O)N(C)C[C@H]1Oc2ncc(-c3ccc(F)cc3)cc2C(=O)N([C@H](C)CO)C[C@H]1C | 0.175% |
| COc1ccc2c3c([nH]c2c1)[C@@H](CO)N(Cc1ccc2c(c1)OCO2)CC31CN(C(=O)Nc2c(C)noc2C)C1 | -13.6% |
| COc1ccc(C#Cc2ccc([C@H]3[C@@H](CO)N4CCCCN(C(=O)Nc5ccccc5)C[C@H]34)cc2)cc1 | -69.3% |
| COc1ccc(-c2cnc3c(c2)C(=O)N([C@@H](C)CO)C[C@H](C)[C@@H](CN(C)C(=O)C2CC2)O3)cc1 | 13.9% |
| COc1ccc(C#Cc2cnc3c(c2)C(=O)N([C@H](C)CO)C[C@@H](C)[C@@H](CN(C)C(=O)CN(C)C)O3)cc1 | -58.5% |
| CCCNC(=O)NC[C@H]1[C@H](c2ccc(C3=CCCCC3)cc2)[C@H](CO)N1C(C)=O | -9.89% |
| Cc1ccc(-c2ccc3c(c2)O[C@@H](CN(C)C(=O)NC(C)C)[C@@H](C)CN([C@H](C)CO)S3(=O)=O)cc1 | -34.3% |
| CCCNC(=O)c1cc2c(c(-c3cccc(-c4ccc(F)cc4)c3)n1)[C@@H](CCO)N([S@](=O)C(C)(C)C)C2 | -18.8% |
| C[C@H](CO)N1C[C@H](C)[C@@H](CN(C)C(=O)Cc2cccnc2)Oc2ncc(-c3ccncc3)cc2C1=O | 14.1% |
| COc1cccc(-c2ccc([C@@H]3[C@@H](C#N)N(C(=O)c4ccccn4)[C@H]3CO)cc2)c1 | -35.5% |
| CCS(=O)(=O)N1[C@H](CO)[C@@H](c2ccccc2)C12CN(C(=O)C1CCC1)C2 | 35.7% |
| C[C@@H]1CCCCO[C@H](CN(C)C(=O)NC2CCCCC2)[C@H](C)CN([C@H](C)CO)C(=O)c2cc(NC(=O)Nc3ccc(F)cc3)ccc2O1 | -85.2% (active) |
| O=C([C@@H]1[C@@H](CO)[C@@H]2Cn3c(ccc(-c4cncnc4)c3=O)[C@@H]2N1C(=O)C1CCC1)N1CCCCC1 | 34% |
| COc1ccc2c3c([nH]c2c1)[C@H](CO)N(Cc1cccc(F)c1)CC31CCN(Cc2ccccn2)CC1 | -92.5% (active) |
| CC(C)NC(=O)N(C)C[C@H]1OCc2ccccc2-c2c(n(C)c3ccccc23)C(=O)N([C@H](C)CO)C[C@@H]1C | 32.6% |
| CO[C@H]1CN(C)C(=O)c2ccc(NC(=O)Nc3ccc4c(c3)OCO4)cc2OC[C@H](C)NC[C@H]1C | 0.516% |

| SMILES | activity change |
| --- | --- |
| Cc1ccc(S(=O)(=O)Nc2ccc3c(c2)C(=O)N([C@@H](C)CO)C[C@@H](C)[C@H](CN(C)C(=O)Nc2cccc4ccccc24)OCCCC[C@H](C)O3)cc1 | -81.5% (active) |
| C[C@H]1CN([C@@H](C)CO)C(=O)c2cc(-c3ccncc3)cnc2O[C@@H]1CN(C)C(=O)C1CCCCC1 | -1.12% |
| C[C@H](CO)N1C[C@H](C)[C@@H](CN(C)S(=O)(=O)c2ccc([N+](=O)[O-])cc2)OCc2ccccc2-c2c(n(C)c3ccccc23)C1=O | -84.4% (active) |
| C[C@@H]1CN([C@@H](C)CO)C(=O)c2cc(NC(=O)Cc3ccccc3)ccc2O[C@@H](C)CCCCO[C@@H]1CN(C)C(=O)Nc1ccccc1 | -51.5% |
| CO[C@H]1CN(C)C(=O)c2cc(NC(=O)C3CC3)ccc2OC[C@H](C)N(CC2CCCC2)C[C@@H]1C | -38.7% |
| COCC(=O)Nc1ccc2c(c1)OC[C@H](C)N(C(=O)Cc1ccccn1)C[C@H](C)[C@@H](OC)CN(C)C2=O | 41.2% |
| C[C@@H]1CN([C@@H](C)CO)C(=O)c2cc(NC(=O)Nc3ccc(C(F)(F)F)cc3)ccc2O[C@@H](C)CCCCO[C@@H]1CN(C)C(=O)Nc1cccc2ccccc12 | -85.5% (active) |
| CCCN1C[C@@H](C)[C@@H](OC)CN(C)C(=O)c2ccc(NC(=O)c3ccc(F)cc3)cc2OC[C@@H]1C | -14.3% |
| CCS(=O)(=O)N1CCC2(CC1)CN(S(=O)(=O)c1ccc(C)cc1)[C@H](CO)c1[nH]c3cc(OC)ccc3c12 | -53.4% |
| C[C@@H]1CN([C@@H](C)CO)C(=O)c2cccc(NC(=O)Nc3ccc(F)cc3)c2O[C@H]1CN(C)C(=O)Nc1ccc(F)cc1 | -7.48% |
| O=C(N[C@@H]1C=C[C@H](CC(=O)N2CCOCC2)O[C@H]1CO)c1ccccn1 | 34% |
| Cc1ccc(S(=O)(=O)N(C)C[C@H]2OCCCC[C@H](C)Oc3ccc(NS(=O)(=O)c4c(C)noc4C)cc3C(=O)N([C@H](C)CO)C[C@@H]2C)cc1 | -35.7% |
| O=C(Nc1ccccc1F)N1C[C@H]2[C@@H](c3ccccc31)[C@@H](CO)N2C(=O)Cc1cccnc1 | 13.8% |
| Cc1ccccc1S(=O)(=O)N1CC(=O)N2[C@H](CO)[C@H](c3ccc(C#CC4CC4)cc3)[C@@H]2C1 | -84.8% (active) |
| C[C@@H]1CN([C@@H](C)CO)C(=O)c2cc(/C=C/c3ccccc3)cnc2O[C@H]1CN(C)C(=O)C1CCC1 | -56.3% |
| CCCNC(=O)N1CC2(CCN(C(=O)C3CC3)CC2)c2c([nH]c3cc(OC)ccc23)[C@H]1CO | -26.2% |
| COc1ccc2c3c(n(C)c2c1)[C@H](CO)N(C(=O)CC1CC1)CC31CCN(Cc2nccs2)CC1 | -91.8% (active) |
| CCS(=O)(=O)N1[C@H](CO)[C@@H](c2ccccc2)C12CN(C(=O)c1ccccc1F)C2 | -5.45% |
| COc1ccc(S(=O)(=O)N2CCCCN3[C@H](C2)[C@H](c2ccc(C#CCC(C)C)cc2)[C@@H]3CO)cc1 | 2.68% |
